This is a sample that favours compounds with a hit; in the whole collection about 7.8% have one here.
Marburg entry inh = inhibitors of Marburg virus binding or cell entry | hit rate 1.8% among 300,000 | AID 540276 | Marburg virus pseudotyped entry inhibition, cell reporter | Potency, µM (titrated, usually from 37.8 µM), usual class: inhibitors; calls by dose curve; tested in HEK293 cells
Lassa entry inh = Lassa virus entry inhibition. Potency, µM (top dose mostly 37.9 µM), actives largely listed as inhibitors. Lassa virus pseudotype entry inhibition, cell reporter. hit rate 1.2% among 300,000. AID 540256; calls by dose curve; tested in HEK293 cells; further: nearly all actives have a fitted effect of over 50% in size
VACV mCherry inh = inhibitors of vaccinia virus infection (mCherry reporter signal); hit rate 0.63% among 310,000; AID 720579; Vaccinia virus mCherry reporter infection, fluorescence; Potency, µM (titrated, usually from 36.5 µM), hits mostly inhibitors; calls by dose curve; tested in A549 cells; further: nearly all actives have a fitted effect of over 35% in size
HCV inhibitor = blocks hepatitis C virus; Huh7.5.1 HCVcc-Cre infection, luciferase reporter, 44 h; Potency, µM (doses to about 41.8 µM), most hits filed as inhibitors; hit rate 3.4% among 340,000; AID 651820; active means well fitted inhibition curve with a large enough effect; inconclusive means small, poorly fitted or top-dose-only effect, or another doubt; inactive means no such curve, though single readings can be large or run the other way
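Luciferase read-out (15 sec integration) after a 15 min room-temperature substrate step quantifies HCVcc-Cre infection. Cells, 1,000 per well, had compound added 4 h post-plating, then virus at ~0.5 moi, and were cultured 44 h.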
HCMV inh = inhibitors of human cytomegalovirus; activity change, negative = inhibition, % at 57.5 µM; HFF cells, HCMV-luciferase reporter, 72 h; stronger effect = lower value; hit rate 4.5% among 410,000; in the data active means activity change below about -60%; inconclusive means no clear call, values can overlap the other calls; inactive means above about -39%
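HFF cells seeded 16 h at 37C, treated with compounds, infected with luciferase-reporter HCMV at MOI 1 PFU/cell; luciferase read at 72 h post infection, normalized to buffer-only and Salinomycin controls.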
VACV Venus inh = vaccinia inhibition (Venus reporter); Vaccinia virus Venus reporter expression, fluorescence; Potency, µM (titrated, usually from 36.5 µM), most hits filed as inhibitors; hit rate 0.46% among 330,000; AID 720580; calls by dose curve; tested in A549 cells; further: nearly all actives have a fitted effect of over 30% in size
Numbers stand for hits; – = inactive; ? = inconclusive; · = no result given; [ ] = another dose, or the depositor's remark.

SMILES	Marburg entry inh	Lassa entry inh	VACV mCherry inh	HCV inhibitor	HCMV inh	VACV Venus inh
CCCCC(=O)NC(c1cccc([N+](=O)[O-])c1)c1c(OC(C)=O)ccc2ccccc12 (stereo not given)	–	–	28.2µM	?	?	?
CCN(CC)S(=O)(=O)c1cc(NC(=O)C2CC(=O)N(Cc3ccccc3)C2)ccc1Cl (stereo not given)	·	·	·	11µM	-63	·
C=CCn1c(=N)n(CC(O)COc2ccccc2OC)c2ccccc21 (stereo not given)	·	·	–	?	–	–
Cc1cc(C(=O)NCC2CCC3(CCN(Cc4ccc(-c5ccccc5)cc4)CC3)O2)n(C)n1 (stereo not given)	·	·	–	·	·	–
Cc1ccc(C(=O)c2oc3ccccc3c2NC(=O)c2cc(=O)c3ccccc3o2)cc1	–	–	–	·	–	–
CC(Nc1cccc2ccccc12)C(=O)N/N=C/c1ccc([N+](=O)[O-])cc1 (stereo not given)	?	–	–	–	–	–
CC(=O)N/C(=C/c1ccccc1)c1sc2ccccc2[n+]1CCCCI	·	·	–	·	·	–
NC(=O)C1CCCN(Cc2ccc3c(c2)CN(Cc2cn[nH]c2-c2ccc(F)cc2)CCO3)C1 (stereo not given)	·	·	–	·	·	–
COc1cc(CNCCSc2nnnn2C)cc(Br)c1OCc1ccc(F)cc1	?	–	·	10µM	–	?
CCN1C(C(=O)c2ccccc2)=C(OC(=O)c2ccccc2OC)c2ccccc2S1(=O)=O	–	?	?	·	-73	?
C[C@@H]1CN(Cc2ccc3c(c2)CN(C(=O)CN2CCOc4ccccc4C2)CCO3)C[C@H](C)O1	·	·	–	·	·	–
O=C(Nc1nnc(-c2ccc3c(c2)CCCC3)o1)c1ccccc1	·	·	10µM	?	–	?
COc1ccc(C(=O)NC2CCCCCC2)cc1S(=O)(=O)N1CCCC1	–	–	–	–	-63	–
CCC(=NCc1ccco1)c1c(O)n(-c2ccccc2)c(=O)[nH]c1=O	–	?	·	–	–	–
COc1ccc(-c2noc(CC(=O)Nc3cc(OC)ccc3OC)n2)cc1	·	–	–	·	–	–
CCC(Sc1nncn2c1cc1sccc12)C(=O)Nc1cccc(OC)c1 (stereo not given)	·	?	–	·	–	–
Cc1cc(NC(=O)CCC(=O)N(Cc2cccs2)C(C(=O)NC2CCCC2)c2ccncc2)no1 (stereo not given)	–	–	–	–	–	–
C=C1C=C(C(F)F)n2ncc(C(=O)NCc3ccccc3)c2N1	·	·	–	·	·	–
CCc1ccc(/C=C/C(=O)C2C(=O)c3ccccc3C2=O)cc1	?	2.31µM	–	?	–	–
Cc1ccc(Nc2nc(N)nc(CCl)n2)c(C)c1	·	·	·	0.5µM	-103	·
CCSc1nc(-c2ccc(OC)cc2)cc(-c2ccccc2)c1C#N	–	–	·	?	–	·
Nc1ccccc1C(=O)OCC(=O)N1CCc2ccccc21	?	–	–	–	–	–
O=C(Nc1ccc2cn[nH]c2c1)c1ccccc1F	?	?	–	–	–	–
Cc1cc(C)c2nc(N3CCCC(C(=O)NCc4cccc(Cl)c4)C3)sc2c1 (stereo not given)	–	·	–	·	–	–
CCc1ccc(-c2nc(CN3CCC(C(=O)N4CCN(c5ccccn5)CC4)CC3)c(C)o2)cc1	?	?	·	11.2µM	–	·
SMILES	Marburg entry inh	Lassa entry inh	VACV mCherry inh	HCV inhibitor	HCMV inh	VACV Venus inh
Cc1ccc(Cn2c(=N)n(CC(O)c3ccco3)c3ccccc32)cc1 (stereo not given)	11.2µM	–	·	?	–	?
COc1ccc(/C=C(/C#N)C(=O)Nc2cccc(C)c2C)cc1C(=O)O	–	–	·	–	–	–
COC(=O)c1c(NC(=O)COc2ncnc3ccccc23)sc(C)c1C	–	–	–	?	–	–
COc1cc([N+](=O)[O-])cc(/C=N/NC(=O)C(C)Nc2cccc3ccccc23)c1O (stereo not given)	–	–	–	–	-61.4	–
CC1=C(C(=O)N2CCOCC2)CC(CC(=O)NC2CC2)C(=O)N1CCC1=CCCCC1 (stereo not given)	·	·	–	·	–	–
Fc1ccccc1-c1nc(NCc2ccccc2)c2ccccc2n1	–	–	–	–	–	–
Fc1ccccc1CNc1nc(NCC2CC2)nc2ccsc12	·	·	–	·	-86.7	–
CC(=O)NCCNc1nc2c(-c3cccc(C)c3)nnn2c2ccccc12	·	·	·	14µM	–	·
CN(CC(=O)Nc1ccc(Cl)c(C(F)(F)F)c1)C(=O)C1CC(=O)N(Cc2ccco2)C1 (stereo not given)	–	–	–	–	-90	–
C[C@H](NC(=O)c1nc[nH]c1C(=O)N[C@H](C)c1ccccc1)C(=O)OC(C)(C)C	·	·	?	13µM	–	–
CCN(CC)S(=O)(=O)c1cc(NC(=S)NC(=O)C2CCCC2)ccc1C	·	·	·	3.16µM	-71.9	·
COC(=O)Nc1nc2ccc(Oc3ccc(NC(=O)Nc4cccc(Br)c4)cc3)cc2[nH]1	·	18µM	·	·	·	·
CCOc1c(Br)cc(C2CC(=O)Nc3cc4c(cc32)OCO4)cc1OC (stereo not given)	?	?	–[7.34 µM]	·	–	–[7.34 µM]
CCc1cc(C(=O)NCC2Cc3cc(-c4ccccc4C(C)=O)ccc3O2)no1 (stereo not given)	·	·	–	·	·	–
Nc1[nH]nc2nc3ccccc3cc12	?	–	–	–	–	–
COc1ccc(OC)c(NS(=O)(=O)c2ccc(N3CCCC3=O)cc2)c1	?	?	·	–	-73	?
CCc1ccc(CNc2ccc(N3CCN(C(C)=O)CC3)cc2)cc1	–	?	?	?	-80	?
CCc1nnc(NC(=O)Cn2c(=O)oc3ccccc32)s1	–	–	·	–	–	–
Cn1c(=O)c2c(nc(N3CCOCC3)n2Cc2ccccc2F)n(C)c1=O	–	–	–	·	-104	–
COc1ccc(NC(=O)c2ccc(NCCCN3CCOCC3)c([N+](=O)[O-])c2)cc1	–	–	–	12.6µM	–	–
COC(=O)[C@H]1C[C@H](C(=O)O)[C@@H](C)C1(C)C	·	·	–	–	-95	–
CCn1cc(CNC(=O)c2cc(COc3ccc(F)cc3Cl)on2)cn1	15µM	?	–	?	?	–
O=C(Nc1cccc(C(=O)N2CCCCC2)c1)C1CCC1	·	·	–	–	–	–
O=C(CCN1C(=O)C2C3C=CC(C4CC34)C2C1=O)Oc1ccc(Br)cc1 (stereo not given)	?	–	–	–	–	–
Cc1nc(N2CCCCC2)c2c(C)c(C(=O)Nc3ccc4c(c3)OCCO4)sc2n1	·	·	·	?	-61	·
Cc1ccc(C(=O)Nc2cccc(-c3ccc(N4CCOCC4)nn3)c2)cc1C	–	–	–	?	–	–

Screens deposited in PubChem BioAssay by National Center for Advancing Translational Sciences (NCATS).
